Test [1] addresses Voltage-gated inwardly rectifying potassium channel KCNH2 (Homo sapiens) (UniProt Q12809). Description: qHTS Assay for Small Molecule Inhibitors of the Human hERG Channel Activity (AID 588834).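 Note: lower thallium flux fluorescence means stronger hERG block; nearly all actives have a fitted effect of over 50% in size.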 Note: potency is the fitted concentration of half-maximal effect. The gist of the method:
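Measured: FluxOR fluorescence after thallium stimulation in U2OS cells transduced with hERG by baculovirus. Compounds pre-incubated around 10 min; medium Opti-MEM with 2% FCS. AC50 from Hill equation.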
In general terms: qHTS replaces the single test concentration by a dilution series.

Test [2] addresses Luciferin 4-monooxygenase (Photinus pyralis) (UniProt P08659). Briefly: Biochemical firefly luciferase enzyme assay for NPC (AID 624030). Note: nearly all actives have a fitted effect of over 70% in size. Note: potency is the fitted concentration of half-maximal effect. In a few lines: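 Counter-screen for direct inhibition of the luciferase enzyme by approved-drug library compounds, run at 10 nM enzyme in 50 mM Tris acetate (final). Luminescence was read within 5 min of enzyme-buffer addition and normalized to PTC124 versus DMSO (0%).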

The nature of test [3]: S16 Schwann cell viability assay (CellTiter-Glo assay) (AID 624031). Note: nearly all actives have a fitted effect of over 70% in size. Note: potency is the fitted concentration of half-maximal effect. The gist of the method: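 Native S16 rat Schwann cells, 500-750 cells/well in DMEM with 10% FBS, dosed with compound after overnight culture and incubated 24h at 37 degree Celsius/5% CO2. Viability by CellTiter-Glo luminescence; % activity normalized to no-cell wells and DMSO-treated cells.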
In general terms: ATP-based viability assays read luminescence as a measure of living cells.

A short description of test [4]: S16 Schwann cell PMP22 intronic element firefly luciferase assay (AID 624032). Note: nearly all actives have a fitted effect of over 30% in size. Note: potency is the fitted concentration of half-maximal effect. The gist of the method: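 Rat S16 Schwann cells stably carrying a PMP22 intronic element-driven Fluc reporter were seeded overnight, then exposed to compounds for 24 h at 37 °C. Luminescence was normalized to PTC124 (positive control) and DMSO (0% activity).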
The nature of test [5]: S16 Schwann cell PMP22 intronic element beta-lactamase assay (AID 624044; calls by dose curve; note: nearly all actives have a fitted effect of over 15% in size; note: potency is the fitted concentration of half-maximal effect). The gist of the method: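 Rat S16 Schwann cells with beta-Lac driven by a PMP22 intronic element, compound-treated 24 h at 37 °C. LiveBLAzer FRET B/G read: 460 nm normalized to potassium clavulanate vs DMSO; 535 nm FRET as viability; concentration-effect curves classified.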
Test [6] is described as follows: qHTS assay for small molecule activators of the p53 signaling pathway (AID 651743; active = well fitted activation curve with a large enough effect in the signal ratio, not every such curve was filed as active; the % refers to the signal ratio; note: series mostly up to about 92 µM; % of control where 0% means no effect). The note with it: HCT-116 p53RE-bla, beta-lactamase FRET ratio, 16 h; activation: active compounds read high. The gist of the method:
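p53RE-bla HCT-116 cells with a stably integrated beta-lactamase reporter under p53 response elements were plated, rested 5 hours at 37 C/5% CO2, then exposed to compounds in DMSO for 16 hours at 37 C. LiveBLAzer B/G FRET substrate was read after 2 hours at room temperature.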

A short description of test [7]: qHTS assay for small molecule activators of the nuclear factor-kappa B (NF-kB) signaling pathway (AID 651749; active = well fitted activation curve with a large enough effect in the signal ratio; the % refers to the signal ratio; note: series mostly up to about 77 µM; % of control where 0% means no effect). The note with it: NF-kB-bla ME-180 cells, beta-lactamase FRET ratio, 16 h; active compounds read high. The gist of the method:
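ME-180 cells stably carrying a beta-lactamase reporter under an NF-kB response element were exposed to compound or DMSO vehicle for 16 hr at 37C, 5% CO2. Pathway activation was read by FRET, since reporter expression disrupts FRET.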

Inconclusive results are not listed. A number with no mark means an inactive call. Active and inactive are the calls of the source. Unless noted, calls come from the whole dose curve; as a rule, active = well fitted curve in the direction sought with a large enough effect; inconclusive = small, poorly fitted or top-dose-only effect, or another doubt; inactive = no such curve, though single readings can be large; an effect the other way counts as inactive or inconclusive. Where a SMILES comes first, the peptide text is derived from it. Bridges are numbered along the chain shown (N, C = ends). [ ]: non-standard residue; d: D form. The star is where a group is joined. Dab(CH2SO3H) = N[C@@H](CCNCS(=O)(=O)O)C(=O)O; X3 = CC[C@@H](C)CCCCC(=O)*; Dab = NCC[C@H](N)C(=O)O

Sequence of Luciferin 4-monooxygenase (Photinus pyralis) (P08659 whole entry, looked up): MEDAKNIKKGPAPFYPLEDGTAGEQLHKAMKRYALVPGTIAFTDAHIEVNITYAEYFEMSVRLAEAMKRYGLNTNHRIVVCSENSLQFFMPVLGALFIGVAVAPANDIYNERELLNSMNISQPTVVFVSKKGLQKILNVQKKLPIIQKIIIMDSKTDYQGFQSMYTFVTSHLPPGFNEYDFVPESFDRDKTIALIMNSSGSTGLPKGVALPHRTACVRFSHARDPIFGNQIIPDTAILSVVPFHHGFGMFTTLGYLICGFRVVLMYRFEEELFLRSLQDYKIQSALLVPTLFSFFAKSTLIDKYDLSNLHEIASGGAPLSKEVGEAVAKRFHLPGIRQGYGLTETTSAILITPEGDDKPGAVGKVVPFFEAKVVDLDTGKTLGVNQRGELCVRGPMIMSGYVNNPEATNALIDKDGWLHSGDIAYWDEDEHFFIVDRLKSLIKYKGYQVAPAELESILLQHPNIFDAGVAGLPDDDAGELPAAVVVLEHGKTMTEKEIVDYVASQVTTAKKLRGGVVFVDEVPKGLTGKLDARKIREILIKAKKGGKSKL
Sequence of Voltage-gated inwardly rectifying potassium channel KCNH2 (Homo sapiens) (Q12809 whole entry, looked up): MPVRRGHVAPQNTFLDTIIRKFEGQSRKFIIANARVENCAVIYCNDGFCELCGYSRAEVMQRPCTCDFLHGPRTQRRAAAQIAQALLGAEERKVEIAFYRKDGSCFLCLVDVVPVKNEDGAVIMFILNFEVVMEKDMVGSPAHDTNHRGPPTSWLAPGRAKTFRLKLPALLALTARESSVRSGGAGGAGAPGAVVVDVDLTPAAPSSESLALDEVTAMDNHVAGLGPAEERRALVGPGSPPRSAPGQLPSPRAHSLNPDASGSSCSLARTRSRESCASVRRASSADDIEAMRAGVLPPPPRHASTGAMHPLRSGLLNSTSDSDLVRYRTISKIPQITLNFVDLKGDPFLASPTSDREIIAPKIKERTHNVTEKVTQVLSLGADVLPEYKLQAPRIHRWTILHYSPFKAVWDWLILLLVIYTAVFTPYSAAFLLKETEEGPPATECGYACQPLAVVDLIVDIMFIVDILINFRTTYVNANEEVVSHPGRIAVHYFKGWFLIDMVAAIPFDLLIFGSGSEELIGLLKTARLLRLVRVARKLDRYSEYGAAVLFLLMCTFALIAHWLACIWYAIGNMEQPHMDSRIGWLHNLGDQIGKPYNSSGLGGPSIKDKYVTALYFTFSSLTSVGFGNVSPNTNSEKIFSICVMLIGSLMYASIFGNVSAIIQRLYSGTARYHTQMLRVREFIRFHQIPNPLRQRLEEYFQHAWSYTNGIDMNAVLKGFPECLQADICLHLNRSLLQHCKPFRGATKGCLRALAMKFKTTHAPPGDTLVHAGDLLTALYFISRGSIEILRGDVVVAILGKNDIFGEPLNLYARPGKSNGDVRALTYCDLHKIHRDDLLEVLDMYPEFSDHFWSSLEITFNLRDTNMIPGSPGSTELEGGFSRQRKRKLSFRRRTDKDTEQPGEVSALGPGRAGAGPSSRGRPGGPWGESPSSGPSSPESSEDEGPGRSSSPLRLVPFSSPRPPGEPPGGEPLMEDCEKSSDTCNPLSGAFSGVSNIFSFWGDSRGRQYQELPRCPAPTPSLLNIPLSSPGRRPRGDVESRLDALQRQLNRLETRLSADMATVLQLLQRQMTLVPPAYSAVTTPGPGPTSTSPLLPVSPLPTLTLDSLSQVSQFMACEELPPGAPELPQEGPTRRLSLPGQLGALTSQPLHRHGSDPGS

Regarding `C[C@@H]1CCC2[C@@H](C)[C@@H](O)O[C@@H]3O[C@@]4(C)CC[C@@H]1[C@@]23OO4` (stereo not given in full), the Potency entry in test [1], in test [2], in test [3] and in test [5] was “inactive” in each case. In addition, the Potency in test [4] was 1.02 µM (active).

In the case of `C=C1CC[C@@H]2[C@](C)(CO)[C@H](O)CC[C@@]2(C)[C@@H]1C/C=C1/C(=O)OC[C@H]1O`, in test [1], the Potency entry is “inactive”.

Turning to `Cc1cn([C@H]2C[C@H](O)[C@@H](CO)O2)c(=O)[nH]c1=O`, the Potency entry in test [1], in test [2] and in test [3] was “inactive” in each case.

With `CC(C(=O)O)c1ccc(N2Cc3ccccc3C2=O)cc1` (stereo not given), the Potency entry in test [1], in test [3], in test [4] and in test [5] was “inactive” each time. For the same compound, in test [2], the Potency was 0.181 µM (active).

`CO[C@H]1C=CO[C@@]2(C)Oc3c(C)c(O)c4c(O)c(c(/C=N/N5CCN(C6CCCC6)CC5)c(O)c4c3C2=O)NC(=O)/C(C)=C\C=C[C@H](C)[C@H](O)[C@@H](C)[C@@H](O)[C@@H](C)[C@H](OC(C)=O)[C@@H]1C`: the Potency result in test [1] was “inactive”.

As to `CO[C@H](C(=O)[C@@H](O)[C@@H](C)O)C1Cc2cc3cc(O[C@H]4C[C@@H](O[C@H]5C[C@@H](O)[C@H](O)[C@@H](C)O5)[C@@H](O)[C@@H](C)O4)c(C)c(O)c3c(O)c2C(=O)[C@H]1O[C@H]1C[C@@H](O[C@H]2C[C@@H](O[C@H]3C[C@](C)(O)[C@H](O)[C@@H](C)O3)[C@H](O)[C@@H](C)O2)[C@H](O)[C@@H](C)O1` (stereo not given in full), the Potency result in test [1], in test [2], in test [3] and in test [4] was “inactive” each time. Also, in test [5], the Potency is 22.4 µM (active).

`C=C(NC(=O)C(=C)NC(=O)c1csc(C2=N[C@@H]3c4csc(n4)[C@H]4NC(=O)c5csc(n5)[C@H]([C@](C)(O)[C@@H](C)O)NC(=O)[C@H]5CSC(=N5)C(=CC)NC(=O)C([C@@H](C)O)NC(=O)c5csc(n5)[C@]3(CC2)NC(=O)[C@H](C)NC(=O)C(=C)NC(=O)[C@H](C)NC(=O)C([C@@H](C)CC)NC2C=Cc3c([C@H](C)O)cc(nc3C2O)C(=O)O[C@@H]4C)n1)C(N)=O` (stereo not given in full): the Potency entry in test [1] was “inactive”.

In the case of `N[C@H](C(=O)O)[C@@H]1CC(Cl)=NO1`, the Potency entry in test [1] is “inactive”.

For `COc1ccc2c3c1O[C@H]1C[C@@H](O)C=C[C@@]31CCN(C)C2`, the Potency result in test [1], in test [2], in test [3], in test [4] and in test [5] was “inactive” in each case.

Turning to `CCCCCCOc1ccc(C(=N)N(CCCC)CCCC)c2ccccc12`, the Potency was 2.24 µM (active) in test [1], 16.1 µM (active) in test [3] and 22.8 µM (active) in test [4]. The Potency result in test [2] was “inactive”.

Consider `CC[C@@H](C)CCCCC(=O)N[C@@H](CCNCS(=O)(=O)O)C(=O)N[C@H](C(=O)N[C@@H](CCNCS(=O)(=O)O)C(=O)N[C@H]1CCNC(=O)[C@H]([C@@H](C)O)NC(=O)[C@H](CCNCS(=O)(=O)O)NC(=O)[C@H](CCNCS(=O)(=O)O)NC(=O)[C@H](CC(C)C)NC(=O)[C@@H](CC(C)C)NC(=O)[C@H](CCNCS(=O)(=O)O)NC1=O)[C@@H](C)O` (X3-[Dab(CH2SO3H)]T[Dab(CH2SO3H)][Dab][Dab(CH2SO3H)][dL]L[Dab(CH2SO3H)][Dab(CH2SO3H)]T; lactam 4-C), for which the Potency result in test [1] was “inactive”.

With `COc1cc2c(cc1O)CCN[C@]21CS[C@@H]2c3c(OC(C)=O)c(C)c4c(c3[C@H](COC1=O)N1[C@@H]2[C@H]2c3c(cc(C)c(OC)c3O)C[C@@H]([C@@H]1O)N2C)OCO4`, the Potency entry in test [1] was “inactive”.

As for `CCOC(=O)O[C@]1(C(=O)COC(=O)CC)CC[C@H]2[C@@H]3CCC4=CC(=O)C=C[C@]4(C)[C@H]3[C@@H](O)C[C@@]21C`, in test [1], the Potency result is “inactive”.

Regarding `Cc1c(C)c2c(c(C)c1O)CC[C@@](C)(CCC[C@H](C)CCC[C@H](C)CCCC(C)C)O2`, the Potency entry in test [2], in test [3], in test [4] and in test [5] was “inactive” in each case.

For the compound `C[C@H]1C[C@H]2[C@@H]3CCC4=CC(=O)C=C[C@]4(C)[C@@]3(F)[C@@H](O)C[C@]2(C)[C@@]1(O)C(=O)CO`, the Potency result in test [1], in test [2], in test [3], in test [4] and in test [5] was “inactive” throughout. Moreover, the activation in test [6] is -9.59%; in test [7] it was -3.68%.

For `C[C@]12CCC(=O)C=C1CC[C@@H]1[C@@H]2[C@@H](O)C[C@@]2(C)[C@H]1CC[C@]2(O)C(=O)COP(=O)(O)O`, the Potency entry in test [2], in test [3] and in test [4] was “inactive” each time.

Turning to `C=C1C(=CC=C2CCC[C@@]3(C)[C@@H]2CC[C@H]3[C@H](C)CCCC(C)C)C[C@@H](O)C[C@@H]1O`, in test [1], the Potency result was “inactive”. Moreover, in test [4], the Potency is 0.0287 µM (active).

For `CC(C)(C)NC(=O)[C@@H]1C[C@@H]2CCCC[C@@H]2CN1C[C@@H](O)[C@H](Cc1ccccc1)NC(=O)[C@H](CC(N)=O)NC(=O)c1ccc2ccccc2n1`, the Potency result in test [2] and in test [3] was “inactive” throughout. Further, in test [4], the Potency is 12.8 µM (active).

In the case of `O=C(O)c1cc(=O)c2c3nc4ccccc4oc-3cc(=O)c2[nH]1`, the Potency entry in test [1] and in test [5] was “inactive” in each case. In addition, the Potency in test [3] was 36.1 µM (active).

On to `OC[C@H]1O[C@@H](n2cnc3c2NC=NC[C@H]3O)C[C@@H]1O`, for which the Potency entry in test [2] was “inactive”.

Turning to `O=C(Nc1cccc(C(F)(F)F)c1)c1cc(Br)cc(Br)c1O`, the Potency result in test [1] and in test [4] was “inactive” in each case. Further, the Potency in test [2] was 7.21 µM (active).
